Bioassay records (PubChem)
In the library only some 19% were active in any assay of this set; here they are far more common.
DT40 TDP1 CPT = qHTS for Inhibitors of human tyrosyl-DNA phosphodiesterase 1 (TDP1): qHTS in cells in presence of CPT; chicken DT40 Tdp1-/-;hTDP1 cells + 20 nM CPT, ATP luminescence, 48 h; Potency, µM (top dose mostly 46.2 µM), inactives show at the highest dose activity change, negative = growth inhibition, most hits filed as inhibitors; 420,000 tested, 12% active; note: potency is the fitted concentration of half-maximal effect; nearly all actives have a fitted effect of over 55% in size
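Cell growth measured by CellTiter-Glo luminescence after a minimum 48 h, 37 C compound exposure with 20 nM CPT in Tdp1-knockout DT40 cells stably expressing hTDP1, seeded 400/well; qHTS titration format.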
HT1080 IDH1KD tx = qHTS for induction of synthetic lethality in tumor cells producing 2HG: qHTS for the HT-1080-IDH1KD cell line | HT-1080 IDH1 knockdown viability, ATP luminescence, 48 h | Potency, µM (series often up to 46.1 µM), inactives show at the top dose activity, negative = toxicity, most hits filed as cytotoxic | 360,000 tested, 2% active;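 note: potency is the fitted concentration of half-maximal effect; 0% = DMSO wells and -100% = cell-free medium wells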
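Viability of IDH1-knockdown HT-1080 fibrosarcoma cells was assessed by CellTiter-Glo after 48 h at 37 °C with titrated compound; concentration-effect curves were classified by fit quality and response size.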
IL1B secr inh = qHTS for Inhibitors of Inflammasome Signaling: IL-1-beta AlphaLISA Primary Screen. THP-1 LPS/ATP IL-1B secretion, AlphaLISA, 16 h; stronger effect = lower value. activity change, % at 57.5 µM. 360,000 tested, 4.7% active; in the data active = activity change below about -50%; inconclusive = mostly about -30% to -49%
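THP-1 cells pretreated 1 hr with compounds (up to 57.5 uM final), then stimulated with LPS (250 ng/mL final) plus ATP (1.25 mM final); secreted IL-1B measured by AlphaLISA after 16 hr, decreased signal indicating inhibition.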
HT1080NT lethal = qHTS for induction of synthetic lethality in tumor cells producing 2HG: qHTS for the HT-1080-NT fibrosarcoma cell line; HT-1080-NT fibrosarcoma viability, CellTiter-Glo ATP luminescence, 48 h; Potency, µM (doses to about 46.1 µM), for inactives: at the top dose activity, negative = less viability, actives largely listed as cytotoxic; 360,000 tested, 1.6% active; AID 686970, 2013;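 note: NT is the 2HG producing partner of a matched IDH1 knockdown line; potency is the fitted concentration of half-maximal effect; 0% = DMSO-treated cells and -100% = media-only wells without cells; nearly all actives have a fitted effect of over 55% in size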
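Compounds were tested in concentration-response format on HT-1080-NT cells for 48 hours at 37 degrees C. Cell viability came from CellTiter-Glo luminescence; curves were classified by r2, response magnitude and activity.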
TDP1 cell noCPT = qHTS for Inhibitors of human tyrosyl-DNA phosphodiesterase 1 (TDP1): qHTS in cells in absence of CPT. AID 686978, 2013. Potency, µM (doses to about 46.2 µM), without a hit: at the top dose activity change, negative = growth inhibition, usual class: inhibitors. DT40 Tdp1-/- hTDP1 cells, no CPT, ATP luminescence, 48 h. 420,000 tested, 15% active; note: potency is the fitted concentration of half-maximal effect; nearly all actives have a fitted effect of over 55% in size
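Readout: luminescence from CellTiter-Glo after 30 min in the dark at RT. Cells: DT40 Tdp1-/- with stable hTDP1, 400/well. Exposure: compounds alone, ≥48 hr, 37 °C.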
* marks the source's active call; other numbers are inactive results; ? = inconclusive; nt = no result given; ! = not active in a repeat; [ ] = remark or other dose. Unless noted, calls come from the whole dose curve; as a rule, active = well fitted curve in the direction sought with a large enough effect; inconclusive = small, poorly fitted or top-dose-only effect, or another doubt; inactive = no such curve, though single readings can be large; an effect the other way counts as inactive or inconclusive. Unless noted, % is set by controls: 0 for no effect and ±100 for the full control effect.

SMILES	DT40 TDP1 CPT	HT1080 IDH1KD tx	IL1B secr inh	HT1080NT lethal	TDP1 cell noCPT
COc1ccc(OC)c(-n2c(=S)[nH]c3c(sc(=S)n3-c3ccccc3)c2=O)c1	-15%	3%	-11	14%	?
Cc1onc(-c2c(F)cccc2Cl)c1C(=O)NC1CCSC1=O (configuration not stated)	-3%	7%	9	11%	-9%
COc1ccccc1CNC(=O)CN1CCN(c2ccc(C(C)=O)cc2)CC1	12%	16%	2	2%	?
CON	3%	nt	nt	nt	1%
Cc1ccc(-c2nn3c(C)nnc3s2)cc1NC(=O)c1ccc(-c2ccc(Cl)cc2Cl)o1	7.3µM*	?	21	?	6.5µM*
COc1ccc(/C=C/C(=O)OCC(=O)c2c(C)[nH]c3ccccc23)cc1OC	-12%	7%	-16	13%	-17%
COc1ccc(C(C(=O)NC2CCCCC2)N(C(=O)c2sc(C)nc2C)c2ccc(OC)cc2)cc1 (configuration not stated)	?	-4%	5	3%	-22%
CCOc1cc2[nH]c(=O)n(CCCCC(=O)NCc3ccco3)c(=O)c2cc1OCC	-1%	1%	10	11%	-12%
CCCCCOc1ccc(C2C(C(C)=O)=C(C)Nc3ncnn32)cc1OC (configuration not stated)	-30%	5%	28	2%	?
Nc1c(C(=O)NC2CC2)sc2nc3c(c(-c4ccco4)c12)CC/C3=C/c1ccco1	18µM*	-12%	-75*	-6%	16µM*
COc1cc(/C=N/NC(=O)c2ccccn2)ccc1OC(=O)c1ccc(Br)cc1	18µM*	-4%	0	-16%	?
CCOC(=O)CCC(=O)N1CCNC(=O)C1	7%	10%	20	12%	-12%
CN1CCn2cnc(C(=O)Nc3ccc(Cl)cc3)c2C1=O	-1%	6%	-27	0%	-24%
Fc1ccc(CN2CCN(c3ncnc4scc(-c5ccc(F)cc5)c34)CC2)cc1	16µM*	?	0	?	23µM*
COC(=O)[C@@H](N)Cc1ccc(O)c(O)c1	27µM*	8%	45	2%	?
COC(=O)C1(C(=O)OC)c2ccccc2N(S(=O)(=O)c2ccc(C)cc2)C1CC(=O)c1ccccc1 (configuration not stated)	?	9%	28	5%	?
CC1(C(=O)NCc2ccc(C(F)(F)F)cc2)CCN1Cc1ccc(-c2ccccc2)o1 (configuration not stated)	?	?	-54*	?	?
Cc1ccccc1-n1c(SCC(=O)Nc2ccccc2Cl)nc2n[nH]c(C)c2c1=N	16µM*	?	-1	?	18µM*
COc1ccc(OC)c(NC(=O)c2cnc(N3CCCCC3)c3ccccc23)c1	10µM*	nt	nt	nt	8.2µM*
Cc1ccc(-n2cc(CNC(C)c3cnn(C)c3C)c(-c3ccc(F)cc3)n2)cc1 (configuration not stated)	5.2µM*	1%	?	1%	2.9µM*
CCOc1ccc(C2CC(=O)NC2=O)cc1 (configuration not stated)	6%	6%	4	8%	-8%
O=C(/C=C/c1ccccc1)COC(=O)c1ccccc1	?	?	-8	?	9.2µM*
CC(C)(CNc1ccc(S(=O)(=O)C(F)(F)F)cc1[N+](=O)[O-])N1CCOCC1	?	3%	-53*	-3%	?
NC(N)=NN=C(c1ccc(F)cc1)c1ccc(C(F)(F)F)cc1	2.6µM*	7.3µM*	-104*	2.9µM*	2.3µM*
CC(OC(=O)c1ccccc1OCCOc1ccccc1)C(=O)Nc1ccc(Br)cc1 (configuration not stated)	3%	nt	nt	nt	-27%
SMILES	DT40 TDP1 CPT	HT1080 IDH1KD tx	IL1B secr inh	HT1080NT lethal	TDP1 cell noCPT
CCOC(=O)N1CCN(C(=S)Nc2cc(OC)c(OC)cc2C(=O)OC)CC1	-8%	5%	23	14%	-19%
CCCCn1c(-c2ccccc2)cnc1SCC(=O)NCCc1ccc(OC)c(OC)c1	23µM*	-27%	-77*	-19%	26µM*
NC(=O)N(N)c1nc(N2CCCC2)nc(N2CCCC2)n1	1%	2%	-5	1%	16%
N#C/C(=C\c1ccc(-c2ccc(F)cc2F)o1)c1nc2ccccc2[nH]1	23µM*	nt	nt	nt	13µM*
COc1ccccc1C=NN=C(N)C(N)=NN=Cc1ccccc1OC	?	-4%	-4	-6%	-87%
Cc1ccc2occ(-c3cc(-c4ccc(Cl)cc4)nc4c3COc3ccccc3-4)c(=O)c2c1	0%	nt	nt	nt	1%
CC(C)C[C@@H]1CC2=C(C(=O)OC(C)(C)O2)[C@H](c2ccc(Cl)cc2)O1	?	-7%	-9	-1%	18µM*
COc1ccc2c(c1)c1nnc(SCCN3CCOCC3)nc1n2C	?	-9%	nt	-5%	16µM*
CCc1cccc(CC)c1N(COC)C(=O)Cn1cnc2ccccc21	?	-2%	10	2%	?
O=[N+]([O-])c1cc([N+](=O)[O-])c(N2CCCCCC2)cc1NCCO	-23%	?	17	-14%	?
O=C(NCc1ccco1)c1ccc(-c2ccc(F)c(F)c2)c2ccoc12	?	-22%	-16	-20%	18µM*
O=C(COC(=O)c1cccc(NS(=O)(=O)c2ccc(F)c(F)c2)c1)NC(=O)NC1CCCCC1	?	?	-20	?	16µM*
Cc1cc(C)c(S(=O)(=O)c2ccc(Cl)cc2C)c(Cl)n1	-4%	2%	3	-13%	-27%
CNc1cccccc1=S	3.3µM*	10%	8	0%	4.6µM*
O=C1CC(Sc2ncccn2)C(=O)N1c1ccccc1 (configuration not stated)	14µM*	3%	-3	5%	?
CC1(C(=O)NS(=O)(=O)c2ccc(C#N)cc2)CCN1C(=O)c1ccccc1CCc1ccccc1 (configuration not stated)	?	?	6	-27%	?
COCCCn1c(C)cc(C(=O)CN2c3cccc4cccc(c34)S2(=O)=O)c1C	29µM*	-6%	?	-2%	16µM*
Cc1occc1C(=O)N/N=C/C(Br)=C/c1ccccc1	9.2µM*	-30%	-78*	-12%	12µM*
O=C(NNc1nc(Nc2ccccc2)nc(N2CCOCC2)n1)Nc1ccc(Cl)cc1	21µM*	?	21	?	?
O=C(NCC(c1cccnc1)N1CCc2ccccc2C1)C(=O)Nc1ccccc1 (configuration not stated)	21µM*	nt	nt	nt	?
COC(=O)CNc1nc(-c2cccnc2)nc2ccccc12	-27%	-5%	-3	-8%	-6%
CC1CCCN(CCCNC(=O)c2cc3c(s2)-c2ccccc2OC3)C1 (configuration not stated)	?	?	-77*	21µM*	?
